N-glyco inh = blocks N-linked glycosylation in D54 reporter cells | D54 ERlucT glycosylation luciferase reporter, 24 h; percent of 100 nM tunicamycin response | reporter increase, % at 12.5 µM | 0.23% of 360,000 active | AID 588692;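 active = mean luciferase reporter signal, scaled so untreated is 0 and the glycosylation-blocking control 100, at or above a set limit in every replicate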;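 note: luciferase carries N-glycosylation sites so blocking glycosylation raises the light; 0% = median of neutral control wells and 100% = median of 100 nM tunicamycin wells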
H9c2 protect = myocardial damage modulation in H9c2 cells; AID 588492; H9c2 cardiomyocytes, H2O2 injury protection, ATPLite, 2 h; protection from H2O2 cell death, % at 20 µM; 0.63% of 360,000 active;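 active = compounds giving at least 50% protection of heart cells from peroxide-induced death in the single-dose screen, raw or plate-pattern-corrected value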;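 note: 0% = DMSO wells with peroxide and 100% = DMSO wells without peroxide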
aDG glyco act = increases alpha dystroglycan glycosylation; Pro5-aDG cells, alpha-DG glycosylation AlphaScreen (IIH6); 0% Pro5, 100% B10-LARGE cell signal; activation, % at 10 µM; 0.22% of 360,000 active; AID 624168;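 active = activation of at least 8% versus controls, or a plate z-score of at least 8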;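 note: Pro5 are CHO cells carrying HIG-tagged alpha-DG that lacks glycosylation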
ARNT-TACC3 inh = ARNT/TACC3 interaction disruption. AlphaScreen His-ARNT PAS-B/GST-TACC3 binding, luminescence; TACC3 fragment carries E629A point mutation. inhibition, % at 9.99 µM. AID 623870. 0.66% of 390,000 active;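 active = mean inhibition of replicates at least 50% and at least half of replicates each reaching 50%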;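 note: 0% = complete ARNT plus TACC3 wells and 100% = ARNT alone without TACC3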
Vif inh = HIV Vif inhibition | HEK293T cells, Vif self-association by quenched fluorescence, imaging, 24 h | inhibition, % at 7.49 µM | 0.35% of 340,000 active | AID 602346; in the data active = inhibition above about 50%, passing the limit was not always enough
aDG conf = confirmation of alpha dystroglycan glycosylation activators. shares compounds with aDG glyco act. Pro5-aDG cells, alpha-DG glycosylation, IIH6 AlphaLISA; scaled to LARGE-overexpressing B10 cells as 100%. activation, % at 10 µM (by protocol). 17% of 600 active;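 active = activation of at least 7% in one or more replicates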;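 note: cells exposed to compound for two days before detection; 0% = DMSO-treated Pro5 cells and 100% = DMSO-treated B10-LARGE cells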
* marks the source's active call; other numbers are inactive results; ? = inconclusive; . = no result given. Only some compounds are listed: those with a hit (about 1.7% of all), similar ones and a draw of the others.

SMILES | N-glyco inh | H9c2 protect | aDG glyco act | ARNT-TACC3 inh | Vif inh | aDG conf
COc1ccccc1-c1cc(C(F)(F)F)nc(S(=O)(=O)CCCC(=O)NC(C)C)n1 | -6.8 | -20.7 | -0.6 | -0.3 | ? | .
Oc1ccc(C[C@H]2CNC(=S)N2CC2CCCN2C[C@H](Cc2ccc(O)cc2)N2C[C@H](Cc3ccccc3)N(CC3CCCCC3)C2=S)cc1 (some centres not stated) | -5.4 | -13.9 | 8.9* | 0.4 | -20.3 | 4.2
COc1ccc(C(=O)Nc2ccc(Cl)c(S(=O)(=O)Nc3ccccc3OC)c2)cc1 | -9.3 | -6.0 | 3.7* | -4.8 | -18.6 | 0.8
CCCN(CCC)C(=O)C1CCCN(S(=O)(=O)c2ccc3c(c2)oc(=O)n3C)C1 (configuration not stated) | -0.6 | 3.9 | 8.0* | -4.0 | 27.3 | -0.2
COc1ccc(S(=O)(=O)N(C)C[C@H]2Oc3ccc(NC(=O)Cn4cnnn4)cc3CC(=O)N([C@H](C)CO)C[C@@H]2C)cc1 | . | . | . | -5.0 | . | .
Oc1ccc(Cc2ccccc2)c2cccnc12 | -7.3 | 34.4 | -0.2 | . | 4.2 | .
Cc1noc(C)c1NC(=O)N(C)C[C@@H]1OCCCC[C@H](C)Oc2ccc(NC(=O)c3ccncc3)cc2C(=O)N([C@H](C)CO)C[C@@H]1C | . | . | . | -1.9 | . | .
C[C@H](CO)N1C[C@H](C)[C@H](CN(C)C(=O)NC2CCCCC2)Oc2ccc(N(C)C)cc2C1=O | . | . | . | 3.2 | . | .
Cc1nn(C)c(C)c1/C=C/C(=O)c1ccc(Cl)cc1Cl | -3.4 | -33.1 | 8.4* | 2.1 | -1.3 | 1.7
C[C@H]1CN([C@@H](C)CO)C(=O)c2cc(-c3ccc(F)cc3)cnc2O[C@@H]1CN(C)Cc1ccc(C(=O)O)cc1 | . | . | . | -3.8 | . | .
CO[C@@H]1CN(C)C(=O)c2cc(NC(C)=O)ccc2OC[C@H](C)N(Cc2cccnc2)C[C@@H]1C | . | . | . | -6.8 | . | .
Cc1cc(C(=O)Nc2cccc3c2O[C@H](CN(C)C(=O)Nc2ccc4c(c2)OCO4)[C@@H](C)CN([C@@H](C)CO)C3=O)n(C)n1 | . | . | . | -9.1 | . | .
C[C@@H]1CN([C@H](C)CO)S(=O)(=O)c2ccc(-c3cccnc3)cc2O[C@H]1CN(C)Cc1ccccn1 | . | . | . | 3.2 | . | .
O=C(NCC1CCCCC1)[C@@H]1[C@@H](CO)[C@@H]2Cn3c(ccc(C4=CCCCC4)c3=O)[C@H]1N2 | . | . | . | -1.9 | . | .
CC(=O)c1c(C)[nH]c(C(=O)OCc2ccc(Br)cc2)c1C | 1.1 | -15.3 | 9.0* | -5.7 | -18.1 | 0.3
Cc1cccc2nc(-c3cccc(NC(=O)c4ccc(Cl)cc4)c3)cn12 | 3.1 | 1.0 | 6.5* | -4.0 | 10.2 | 0.5
COC(=O)c1c(NC(=O)CSc2nnc(-c3ccco3)n2C)sc(C)c1C | 7.4 | 2.0 | 6.1* | -6.4 | -18.2 | -0.1
C#Cc1cccc(NC(=O)CSc2nnc(-c3ccc(C(F)(F)F)cn3)o2)c1 | 1.6 | 2.4 | 3.5* | 13.1 | 9.6 | 0.1
COc1cc([N+](=O)[O-])ccc1NC(=O)NCC1CCN(Cc2ccc(Cl)cc2)CC1 | -3.1 | -11.4 | 3.3* | 9.8 | -6.9 | 1.1
Nc1cc2c3ccccc3ccc2c2ccccc12 | -9.2 | -6.2 | 4.7* | . | 18.6 | -0.1
COc1ccc2cc(CN(C(=O)Nc3ccccc3)C3CCCC3)c(=O)[nH]c2c1 | -4.4 | 1.9 | 16.2* | 1.7 | -10.0 | -0.7
